# High-throughput results deposited in PubChem BioAssay by several laboratories.
# An excerpt weighted towards active compounds, which were near 0.82% of everything screened.
# TcdB GH inh – inhibitors of Clostridioides difficile toxin B glycohydrolase. TcdB glycohydrolase enzymatic assay, plate reader. inhibition, % at 9.99 µM. P18177. AID 652162. hit rate 0.24% among 350,000; in the data active = inhibition above about 10%
# DUSP3 inh – blocks human VHR1 dual specificity phosphatase; recombinant VHR phosphatase, pNPP absorbance; hit rate 0.52% among 290,000; inhibition, % at 13.3 µM; in the data active = inhibition above about 50%
# Target sequence (P51452 whole entry, looked up): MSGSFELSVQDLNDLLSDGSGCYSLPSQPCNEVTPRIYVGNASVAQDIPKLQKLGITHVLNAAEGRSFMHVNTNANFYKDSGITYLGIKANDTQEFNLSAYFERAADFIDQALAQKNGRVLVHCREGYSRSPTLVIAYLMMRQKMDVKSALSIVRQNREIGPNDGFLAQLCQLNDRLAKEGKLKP
# PrPC surface inh – reduces human prion protein on the cell surface | inhibition, % at 13.8 µM | hit rate 0.43% among 370,000 | P04156 | cell surface PrPC, TR-FRET read-out; in the data active = inhibition above about 24%; note: 0% = median of the test wells and 100% = reference compound wells
# * = called active by the depositor; / = no result shown.
SMILES,TcdB GH inh,DUSP3 inh,PrPC surface inh
NC(=O)c1ccsc1NC(=O)CS(=O)(=O)c1ccc(Cl)cc1,2,56*,-4
O=c1c2ccccc2nc(/C=C/c2ccccc2)n1-c1ccccc1O,3,28,9
Cc1noc(C)c1NC(=O)Nc1ccc2c(c1)C(=O)N([C@@H](C)CO)C[C@H](C)[C@@H](CN(C)C(=O)Nc1cccc3ccccc13)O2,0,/,/
CC1=C(C(=O)N2CCCC(C(=O)c3cccc(C(F)(F)F)c3)C2)OCCO1 (configuration not stated),0,-6,0
COc1ccc(C#Cc2cnc3c(c2)C(=O)N([C@H](C)CO)C[C@H](C)[C@H](CN(C)C(=O)c2ccccc2F)O3)cc1,1,/,/
O=C(N[C@H]1C[C@@H]2O[C@@H](CO)CC[C@@H]2O[C@@H]1CCc1ccc(C#CC2CC2)cc1)c1cccc(F)c1,-1,/,/
O=C(CSc1ncccn1)N/N=C/c1cccc(OC2CSC2)c1,2,19,-2
O=C(C[C@H]1CC[C@H]2[C@@H](COC[C@@H](O)CN2C(=O)Nc2cccc(Cl)c2)O1)NCCCN1CCOCC1,-1,/,/
COc1ccc(OC)c(-c2cc(C(=O)Nc3c(C)nn(Cc4ccccc4)c3C)no2)c1,/,4,5
O=C(Cn1c(SCC(=O)N2CCCc3ccccc32)nc2ccccc21)N1CCCC1,1,53*,/
CCCNC(=O)N1[C@@H]2c3ccc(-c4cccc(F)c4)c(=O)n3C[C@H]1[C@H](CO)[C@H]2C(=O)NC1CCC1,-2,/,/
O=C(Nc1ncc(Cc2ccccc2)s1)c1cccs1,/,-2,16
CCOC(=O)C1CCN(C(=O)Nc2ccc3nc(-c4ccco4)c(-c4ccco4)nc3c2)CC1,/,56*,/
COc1ccc(Cl)cc1NC(=O)CSc1nnc(CNC(=O)c2ccco2)o1,0,6,3
C[C@@H]1CN([C@H](C)CO)C(=O)c2cc(NS(=O)(=O)c3ccc(F)cc3)ccc2O[C@@H](C)CCCCO[C@H]1CN(C)S(=O)(=O)c1ccccc1,-1,/,/
COc1nccnc1NS(=O)(=O)c1ccc(NC(=S)NC(=O)/C=C/c2ccccc2)cc1,/,-5,-6
O=C(O)c1cc(-c2ccccc2)nc2ccccc12,2,5,8
C(=N\Nc1nc2ccccc2[nH]1)/c1ccccc1,2,22,4
C[C@H](NC(=O)[C@@H]1N[C@@H]2c3ccc(-c4cccnc4)c(=O)n3C[C@@H]2[C@H]1CO)c1ccccc1,1,/,/
C[C@H](CO)N1C[C@H](C)[C@@H](CN(C)CC2CCCCC2)Oc2ccc(NS(=O)(=O)c3cn(C)cn3)cc2C1=O,4,/,/
O=C(CCS(=O)(=O)c1ccccc1)Nc1ccccn1,0,60*,-4
Cc1onc(-c2ccccc2Cl)c1C(=O)Nc1nnc(-c2ccc(F)cc2)s1,0,12,3
C[C@@H]1CCCCO[C@H](CN(C)C(=O)Nc2ccc3c(c2)OCO3)[C@@H](C)CN([C@H](C)CO)C(=O)c2cc(NC(=O)c3ccncc3)ccc2O1,1,/,/
COc1cc(/C=N/n2c(C3CCCCC3)n[nH]c2=S)ccc1O,1,58*,-1
CCN(CC)C(=O)CSc1nc(COc2ccccc2)nc2ccccc12,1,36,-6
SMILES,TcdB GH inh,DUSP3 inh,PrPC surface inh
COc1nccnc1NS(=O)(=O)c1ccc(NC(=S)NC(=O)c2ccccc2)cc1,/,52*,3
CN1[C@@H]2c3ccc(-c4cccc(F)c4)c(=O)n3C[C@@H]2[C@@H](CO)[C@@H]1C(=O)NC1CCCCC1,-1,/,/
C[C@H]1CN([C@@H](C)CO)C(=O)c2cc(NC(=O)Cc3ccccc3)ccc2O[C@H]1CN(C)Cc1ccc(C(=O)O)cc1,0,/,/
O=C1Nc2ccccc2C1=Nc1ccccc1-c1ccccc1,10*,/,-7
C[C@@H]1CN([C@H](C)CO)C(=O)Cc2cc(NC(=O)Cc3cn(C)c4ccccc34)ccc2O[C@@H]1CN(C)C,0,/,/
COCCCNC(=O)Cn1c(=O)n(CC(=O)N2CCCCC2)c(=O)c2sccc21,2,2,-3
O=C(NCCc1ccc(Cl)cc1)C1CCN(S(=O)(=O)N2CCCC2)CC1,/,20,3
CCC(=O)Nc1ccc2c(c1)OC[C@@H](C)N(C(=O)NC(C)C)C[C@H](C)[C@@H](OC)CN(C)C2=O,9,/,/
CC(=O)c1ccc2c(c1)OCO2,-4,4,4
O=C(CSc1ccccn1)Nc1ccc2ccccc2c1,/,20,/
CC(O)CN1C(=O)C(CC(=O)Nc2ccc(Cl)cc2)SC1=Nc1ccccc1 (configuration not stated),/,25,/
Cc1ccc(-c2nc(-c3ccncc3)no2)cc1C,0,59*,8
O=C(O)CCC(=O)Nc1nnc(C(F)(F)F)s1,/,25,13
CS(=O)(=O)Nc1ccc2c(c1)[C@@H]1C[C@@H](CC(=O)NC3CCCC3)O[C@H](CO)[C@@H]1O2,-1,/,/
O=C(NC1(C(=O)NC2CCCCC2)CCCCC1)c1ccc2c(c1)OCO2,/,52*,6
Cn1c(O)c(/C=C/C=Nc2ccccc2)c(=O)n(C)c1=S,/,54*,3
COc1cc(C=C2CN(C)C(=O)C2=O)ccc1O,21*,/,-4
COc1ccc(S(=O)(=O)Nc2ccccn2)cc1,1,-8,-8
CC1CCN(CCCn2c(=S)[nH]c3c(sc4ccc([N+](=O)[O-])cc43)c2=O)CC1,0,22,-23
S=C(NCCCN1CCOCC1)Nc1ccc(Cl)cc1Cl,2,55*,2
Cc1cc(=O)n(Cc2ccc(OC(C)C)cc2)c(=S)[nH]1,-1,52*,9
Cc1ccc(S(=O)(=O)Nc2ccc3c(c2)C(=O)N([C@@H](C)CO)C[C@H](C)[C@@H](CN(C)Cc2ccncc2)O3)cc1,0,/,/
COc1ccc(C(=O)Nc2ccccc2C(=O)O)cc1Cl,10*,-10,-4
Cc1noc(/C=C/c2ccco2)c1S(=O)(=O)N1CCC(C(=O)NC(C)c2ccccc2)CC1 (configuration not stated),0,50*,-4
C[C@@H]1CCCCO[C@@H](CN(C)Cc2ccc(Cl)c(Cl)c2)[C@@H](C)CN([C@@H](C)CO)C(=O)c2cc(NS(=O)(=O)c3cn(C)cn3)ccc2O1,1,/,/
Cc1oc2ccc(OCc3ccccc3F)cc2c1C(=O)O,/,9,-2
C[C@@H]1CN([C@H](C)CO)C(=O)Cc2cc(NS(=O)(=O)c3ccc(F)cc3)ccc2O[C@@H]1CN(C)C(=O)Nc1ccc(F)cc1,0,/,/
COc1ccc(S(=O)(=O)N(CC(=O)NC2CC3CCC2C3)c2ccccc2OC)cc1 (configuration not stated),2,28,-5
C[C@H](CO)N1C[C@H](C)[C@@H](CN(C)Cc2ccccc2)Oc2ncc(C#CCN(C)C)cc2C1=O,0,/,/
O=C(CSc1nc(Cc2ccccc2)nc2ccccc12)Nc1nc2c(s1)CCCC2,-1,27,4
